According to the supplement of paper PMC4840960:
± gives the standard deviation of the averaged measurements.

Legend:
[1] = system: E18 rat cortical neuron-glia co-culture; test: fiber score / MBP score (myelination specific beyond OL differentiation) (ratio); higher = more myelination-specific MBP alignment; conditions: treatment time: 8 days (DIV5-DIV13)
How it was run: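 Library compounds were applied at 1 or 5 µM in myelination medium, DIV5 to DIV13, to primary E18 rat cortical co-cultures grown at 20,000 cells/well in 96-well plates. After 4 % paraformaldehyde fixation and MBP/Olig2/DAPI immunostaining, four 10X fields per well in duplicate wells were scored. Each value is continuous MBP fiber length per Olig2+ nucleus divided by thresholded MBP area × intensity per Olig2+ nucleus.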

[2] = system: E18 rat cortical neuron-glia co-culture; test: myelination (MBP fiber length per Olig2+ nucleus), % of 1 µM DAPT response (DMSO = 0) (% of DAPT); higher = more myelination, active = 50 or more; conditions: treatment time: 8 days (DIV5-DIV13)
How it was run: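 Library compounds at 1 or 5 µM in myelination medium were applied from DIV5 to DIV13 to papain-dissociated E18 rat cortical co-cultures seeded at 20,000 cells/well on poly-d-lysine/laminin 96-well plates. Fixed cells (4 % paraformaldehyde) were immunostained for MBP and Olig2 with DAPI, and four 10X fields were analysed in each duplicate well. Continuous straight MBP fiber length per Olig2+ nucleus was set to 0 for 0.1 % DMSO and to 100 for a 1 µM positive control.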

Row | SMILES | fiber score / MBP score ([1]; 1 µM) | fiber score / MBP score ([1]; 5 µM) | myelination ([2]; 1 µM) | myelination ([2]; 5 µM)
1 | O=C1c2c(O)cc(O)cc2OC(c2ccc(O)c(O)c2)C1O (configuration not stated) [Taxifolin] | 0.697 | 0.943 | -33.2 (inactive) | -8.22 (inactive)
2 | Cc1ccc(S(=O)(=O)NC(=O)NN2CCCCCC2)cc1 [Tolazamide] | 0.701 | 0.729 | -15.6 (inactive) | -16.8 (inactive)
3 | O=c1[nH]c(=O)n(C2CCCO2)cc1F (configuration not stated) [Tegafur] | 0.967 | 0.729 | -11.7 (inactive) | 34.5 (inactive)
4 | C[C@H](CCC(=O)O)[C@H]1CC[C@H]2[C@@H]3[C@H](O)C[C@@H]4C[C@H](O)CC[C@]4(C)[C@H]3CC[C@]12C [Chenodeoxycholic Acid] | 0.861 | 0.787 | -8.08 (inactive) | -12 (inactive)
5 | COc1cc2nc(N3CCN(C(=O)C4COc5ccccc5O4)CC3)nc(N)c2cc1OC (configuration not stated) [Doxazosin] | 0.727 | 0.531 | -45.2 (inactive) | -54.3 (inactive)
6 | Cc1ncc([N+](=O)[O-])n1CC(C)O (configuration not stated) [Secnidazole] | 0.462 | 0.618 | -31.6 (inactive) | -18.7 (inactive)
7 | CCCCc1nc(Cl)c(CO)n1Cc1ccc(-c2ccccc2-c2nnn[nH]2)cc1 [Losartan] | 0.8 | – | -14.1 (inactive) | –
8 | CN(C/C=C/C#CC(C)(C)C)Cc1cccc2ccccc12 [Terbinafine] | 0.788 | – | -6.59 (inactive) | –
9 | Cc1cccc(C)c1NC(=O)C(C)N (configuration not stated) [Tocainide] | 0.776 | – | -15 (inactive) | –
10 | CC=CC(=O)N(CC)c1ccccc1C [Crotamiton] | 0.609 | – | -16.8 (inactive) | –
11 | CC1(C)S[C@@H]2[C@H](NC(=O)Cc3ccccc3)C(=O)N2[C@H]1C(=O)O [Penicillin G] | 0.898 | 1.19 | 12.3 (inactive) | 4.95 (inactive)
12 | COC(=O)Nc1nc2cc(C(=O)c3ccc(F)cc3)ccc2[nH]1 [Flubendazole] | 0.494 | – | -24 (inactive) | –
13 | CC(C)OC(=O)CCC/C=C\C[C@@H]1[C@@H](CC[C@@H](O)CCc2ccccc2)[C@H](O)C[C@@H]1O [Latanoprost] | 0.955 | 0.853 | -8.13 (inactive) | -8.74 (inactive)
14 | CCOC(=O)C1=C(COCCN)NC(C)=C(C(=O)OC)C1c1ccccc1Cl (configuration not stated) [Amlodipine] | 0.613 | – | -4.57 (inactive) | –
15 | Clc1ccc(CO/N=C(\Cn2ccnc2)c2ccc(Cl)cc2Cl)c(Cl)c1 [Oxiconazole] | 0.501 | – | -25.1 (inactive) | –
16 | CN1CCN(C2=Nc3cc(Cl)ccc3Nc3ccccc32)CC1 [Clozapine] | 0.395 | – | -14.8 (inactive) | –
17 | CCN(CC)CCOc1ccc(C(=C(Cl)c2ccccc2)c2ccccc2)cc1 [Clomiphene] | 0.64 | – | -33.9 (inactive) | –
18 | Cc1c(C(=O)NN2CCCCC2)nn(-c2ccc(Cl)cc2Cl)c1-c1ccc(I)cc1 | 0.94 | – | 17.6 (inactive) | –
19 | CSc1ccc2c(c1)N(CCC1CCCCN1C)c1ccccc1S2 (configuration not stated) [Thioridazine] | 0.479 | – | -11.4 (inactive) | < -29.5 (inactive)
20 | C[C@@H]1CN(CCCn2c3ccccc3c3ccccc32)C[C@H](C)N1 [Rimcazole] | 0.507 | – | -12.2 (inactive) | < -33.5 (inactive)
21 | NNCCc1ccccc1 [Phenelzine] | 0.849 ± 0.21 | – | -25.5 (inactive) | –
22 | CN1CCN(CCCN2c3ccccc3Sc3ccc(C(F)(F)F)cc32)CC1 [Trifluoperazine] | 0.177 | – | -80.1 (inactive) | –
